From PubChem
Rows were chosen to be rich in hits. Some 5.4% of all compounds tested hit in one or more screens of this group.
JMJD2C inh – inhibitors of human GASC-1 (JMJD2C) demethylase; Q9H3R0; inhibition, % at 2.35 µM; 330,000 tested, 0.069% active; GST-JMJD2C(1-420) H3K9me3 demethylation, DELFIA europium; AID 2099;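 active means more than half of a compound's replicate wells show inhibition beyond 50%, single wells judged on their own value; inconclusive means some, but no more than half, of replicates pass 50% inhibition; inactive means no replicate passes 50% inhibition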;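 further: signal counts dimethyl H3K9 product captured on neutravidin plate; 0% = median of DMSO wells and 100% = 0.3 times that DMSO median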
Target sequence (Q9H3R0 1-420 limits assumed): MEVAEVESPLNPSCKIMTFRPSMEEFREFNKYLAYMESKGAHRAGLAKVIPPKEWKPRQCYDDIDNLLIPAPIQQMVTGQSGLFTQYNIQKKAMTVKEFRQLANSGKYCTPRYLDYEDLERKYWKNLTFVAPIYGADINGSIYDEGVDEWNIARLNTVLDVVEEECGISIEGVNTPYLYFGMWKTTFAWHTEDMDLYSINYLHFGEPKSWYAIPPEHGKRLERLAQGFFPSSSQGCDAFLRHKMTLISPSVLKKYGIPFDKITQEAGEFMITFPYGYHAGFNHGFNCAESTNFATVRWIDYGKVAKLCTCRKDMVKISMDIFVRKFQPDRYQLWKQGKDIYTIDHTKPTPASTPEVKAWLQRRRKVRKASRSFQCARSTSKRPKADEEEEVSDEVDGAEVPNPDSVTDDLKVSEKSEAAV
ALR H2O2 inh – blocks human ALR sulfhydryl oxidase activity | purified ALR, DTT oxidation, H2O2 HRP-luminol luminescence | 290,000 tested, 3.8% active | AID 485317 | P55789 | inhibition, % (no concentration beside the values);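 active means mean replicate inhibition above about 79%, with every replicate also reaching it, limit read from the data; inconclusive means only one of the two criteria met; inactive means mean below limit and not every replicate reaching it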
MIN6 prolif – inducers of beta-cell replication in MIN6 cells. MIN6 cells proliferation, ATPlite luminescence, 48 h; cells starved in 0.2% serum; 100% = growth in 10% serum. proliferation, % at 10 µM. 330,000 tested, 0.29% active. AID 2380;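 active means compounds whose signal lies at least 3.5 SD above the mean of all wells on their plate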;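 further: 0% = DMSO-treated cells in low-serum medium and 100% = 10% serum control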
Granule exo inh – blocks lytic granule exocytosis; TALL-104 LAMP-1 surface exposure, flow cytometry; cells stimulated with thapsigargin and PMA; inhibition, % at 10 µM; 360,000 tested, 0.66% active; AID 651702;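 active means inhibition above about 55%, limit read from the data; inconclusive means no clear call, values can overlap the other calls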
SMARCA2 act – activators of SMARCA2 function; MG213 cells, MMTV-luciferase reporter, dexamethasone, overnight; activation, % at 9.1 µM; 370,000 tested, 1% active; in the data active means activation above about 7.8%;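 further: 0% = vehicle wells and 100% = reference activator wells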
PfM18AAP inh – blocks P. falciparum M18 aspartyl aminopeptidase | inhibition, % at 7.35 µM | 290,000 tested, 1.2% active | recombinant PfM18AAP, H-Glu-NHMec fluorogenic cleavage | AID 1822;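 active means inhibition above the campaign mean inhibition over all tested compounds plus 3 SD, cut at about 28% in these data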;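 further: 0% = plate median of test compound wells and 100% = 2 mM ZnCl2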
* hit, by the source's call; u = inconclusive; x = not tested or not shown.

SMILES	JMJD2C inh	ALR H2O2 inh	MIN6 prolif	Granule exo inh	SMARCA2 act	PfM18AAP inh
CCNc1ccc(S(=O)(=O)N(C)C)cc1NCC(=O)Nc1ccccc1Cl	-3	99*	1	-2	0	14
c1ccc(CNc2ncnc3sc4c(c23)CCCC4)nc1	4	96*	0	9	0	-2
CCC(=O)N1CCC(C(=O)NC2CCCc3ccccc32)CC1 (configuration not stated)	x	x	x	x	-5	x
CC1CCN(C2=NC(=O)N(c3ccc(Br)cc3)C(=O)C2)CC1	x	x	x	x	-2	x
C=CCN1C(C(=O)OC)CN(Cc2cn(Cc3ccc(OC)cc3)nn2)CCS1(=O)=O (configuration not stated)	x	x	x	x	-2	x
CCOC(=O)C(CNc1ccc(O)cc1)NC(=O)c1ccccc1 (configuration not stated)	x	x	x	x	-5	x
CCc1ccc(S(=O)(=O)/N=C2\C=C(Nc3ccc(O)cc3)C(=O)c3ccccc32)cc1	-13	x	-4	86*	x	4
Cc1ccc2nc(N(CCN(C)C)C(=O)/C=C/c3cccs3)sc2c1	9	x	0	56*	1	-6
O=C(CSc1nnc(-c2cccnc2)n1Cc1ccco1)c1ccc(Br)cc1	23	96*	-3	1	-3	-7
O=c1cc(-c2ccc(O)cc2)oc2cc(O)cc(O)c12	12	29	-6	2	0	x
O=C(CNC(=O)c1ccco1)Nc1ccc(N2CCCCCC2)cc1	0	98*	6	3	-1	x
COc1cccc(-c2nc(-c3ccccn3)no2)c1	1	1	-5	x	-5	3
Nc1c(C(=O)O)ccc2c1C(=O)c1ccccc1C2=O	29	-3	-1	1	4	-6
O=[N+]([O-])c1cccc(-c2n[nH]c(=S)n2-c2ccc(Br)cc2)c1	-24	95*	-1	-3	1	22
O=C(Nc1ccc2[nH]c(=S)sc2c1)Nc1ccccc1F	-4	x	0	-4	3	-4
Cc1ccc(C(=O)Nn2cnnc2)cc1	-5	20	0	-7	-1	29*
COc1cc(NC2c3ccccc3C(=O)N2c2cc(C)ccn2)cc(OC)c1OC (configuration not stated)	-1	95*	0	1	2	7
CCOc1ccc(C=NNc2ccc(S(=O)(=O)Nc3ccccc3C(=O)O)cc2[N+](=O)[O-])cc1	6	5	-6	-1	x	x
COC(=O)c1ccc(OC(=O)CCS(=O)(=O)c2ccc(C)cc2)cc1	-3	96*	1	7	1	x
CC(=O)c1ccc(NC(=O)CSc2nccn2C)cc1	6	u	-2	-12	-2	-2
Cc1cc(Br)cn2c(Cc3cccc(F)c3)c(-c3ccccc3)nc12	x	x	x	-9	-2	x
Cn1ccnc1C(O)(c1ccccc1)c1nccn1C	3	-2	3	-3	-3	-7
N#Cc1c(-c2ccco2)nc(SCC(=O)Nc2cccc(Cl)c2)[nH]c1=O	10	99*	-3	1	-1	-1
Nc1nn2cc(-c3ccccc3)nc2c2ccccc12	0	95*	-4	-1	2	-5
C[C@H]1CN([C@@H](C)CO)C(=O)CCCn2nncc2CO[C@@H]1CN(C)S(=O)(=O)c1cccs1	x	x	x	x	-2	x
SMILES	JMJD2C inh	ALR H2O2 inh	MIN6 prolif	Granule exo inh	SMARCA2 act	PfM18AAP inh
CSc1nc(N(C)CCO)c2sc3nc(-c4ccco4)c4c(c3c2n1)CCC4	1	98*	-3	3	x	-39
CCC(CO)Nc1cccc2c1S(=O)(=O)N(Cc1cn(Cc3cccc(F)c3)nn1)Cc1ccccc1O2 (configuration not stated)	x	x	x	x	-3	x
O=C(c1ccc2c(c1)OCO2)N1CCN=C1SCc1cccnc1	-16	98*	4	-5	-2	4
CC1=NN(C(N)=S)C(=O)C1N=Nc1c(Br)cc(Br)cc1Br (configuration not stated)	7	98*	-4	2	3	0
COc1ccc(/C=C/C(=O)c2ccc(O)cc2)cc1	11	97*	-4	-4	3	3
O=C(NCCN1CCN(c2cccc(Cl)c2)CC1)C1CCCN(S(=O)(=O)c2cnc[nH]2)C1 (configuration not stated)	x	96*	2	7	0	2
CC(=O)N1CCN(c2ccc(N3CCN(Cc4ccccc4)[C@@H](C)C3)c(C)c2)[C@@H](C)C1	x	x	x	x	-3	x
Cc1ccc(NC(=O)[C@H]2CC(=O)O[C@@H]2c2ccccc2)c(C)c1	x	x	x	x	-4	x
COc1ccc(N2CCN(CCCn3c(=S)[nH]c4ccccc4c3=O)CC2)cc1	-9	95*	2	26	0	3
CCN1CCN(C(=O)/C=C/c2ccc(C)o2)CC1	-2	-7	0	1	-1	-10
O=C1CCCCN1CCC(=O)N1CCCC(N2CCN(c3cccc(Cl)c3)CC2)C1 (configuration not stated)	2	u	2	-1	2	-19
O=C(NCCCN1CCOCC1)c1cc(-c2ccc(O)cc2)on1	-5	98*	-4	2	-3	-4
O[C@@H]1C[C@H](c2ccc(Cl)cc2)N(CC2CCCCC2)C[C@H]1n1cc(C2CC2)nn1	x	x	x	-2	7.9*	x
Cc1cc(C)c(S(=O)(=O)/N=C2\C=C(Nc3ccc(C(=O)O)cc3)C(=O)c3ccccc32)c(C)c1	-7	x	-4	8	-9	-4
O=C(Cc1ccc(Br)cc1)NC1CCCc2ccccc21 (configuration not stated)	-2	4	0	2	-2	8
CCSc1nnc(NC(=O)c2cccc(S(=O)(=O)N(C)c3ccccc3)c2)s1	-7	94*	3	-2	-5	-4
COc1ccc(Cn2nnnc2C(C(C)C)N2CCN(c3ccccc3OC)CC2)cc1 (configuration not stated)	-7	x	-2	-6	-3	-14
O=C(CCc1ccccn1)N1CCCC(Nc2ccc(F)cc2)C1 (configuration not stated)	8	99*	-2	0	2	22
Oc1cccc(NC(=S)N=Nc2c(O)[nH]c3ccc(Br)cc23)c1	1	99*	-6	-4	-2	9
COc1ccc(CNC(=O)C2CC(=O)N(C3CCCCC3)C2)cc1 (configuration not stated)	0	-7	-2	0	-1	0
COc1ccc(NC2CCCN(C(=O)c3ccc4[nH]c(C)c(C)c4c3)C2)cc1 (configuration not stated)	-2	88*	-2	-1	1	16
